Reference: PubChem BioAssay
The source made the active and inactive calls. Unless noted, how the calls were made is not given here.

Tests used:
[1] = system: Wnt5a (protein binding on small-molecule microarray); assay: small molecules binding Wnt5a protein – biophysical, small-molecule microarray, 635/667 nm fluorescence, primary screen (AID 1142); settings: 635 nm fluorescence, higher = more signal;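 further: fluorescence read at 667 nm with signal to noise per printed feature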
[2] = ATP-based viability of Huh7 replicon cells – cell-based, CellTiter-Glo luminescence, basal, 48 h, cytotoxicity control for HCV replication inhibitor project, primary screen (AID 1143); settings: higher = more signal, called active from +8 up or from −8 down;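 further: Huh7 hepatoma cells carrying a hepatitis C replication reporter with no stimulus; test concentration not given here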
[3] = Pseudomonas biofilm growth suppression – PAO1 strain, BacTiter-Glo luminescence, LB-PBS, primary screen (AID 1144); settings: P. aeruginosa PAO1 biofilm, 12 h, higher = more signal
[4] = basal CRE-LacZ reporter activity in PC12 – cell-based, unstimulated, primary screen (AID 1145); settings: no forskolin, luminescence, 4.5 h, higher = more signal, called active from +8 up or from −8 down
[5] = forskolin-driven CRE-LacZ activity in PC12 – cell-based, CRE-LacZ reporter, forskolin-stimulated, primary screen (AID 1146); settings: luminescence, 4.5 h, higher = more signal, called active from +8 up or from −8 down;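 further: PC12 cells with 6xCRE LacZ reporter stimulated by forskolin 10 µM; beta-galactosidase reporter signal reflecting CREB driven transcription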
[6] = molecular target: Streptavidin (Streptomyces avidinii) (UniProt P22629); assay: compounds binding control protein streptavidin – biophysical, small-molecule microarray, 635/667 nm fluorescence, artefact control for SMM compound annotation, primary screen (AID 1147); settings: higher = more signal;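 further: signal reflects streptavidin binding to arrayed compounds as a control protein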
[7] = probe aInhba binding on compound microarray – biochemical, small-molecule microarray, 635/667 nm fluorescence, primary screen (AID 1148); settings: higher = more signal;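 further: score merges 667nm spot fluorescence with signal-to-noise for antibody binding to printed compounds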
Torsin-1A (Homo sapiens) [8] = molecular target: Torsin-1A (Homo sapiens) (UniProt O14656); assay: TOR1A wild-type binding on microarray – cell lysate, small-molecule microarray, lysate, 635/667 nm, primary screen (AID 1149); settings: COS7 hTOR1A-WT lysate, 635 nm fluorescence, higher = more signal
Torsin-1A (Homo sapiens) [9] = molecular target: Torsin-1A (Homo sapiens) (UniProt O14656); assay: torsin A mutant lysate binding on microarrays – cell lysate, small-molecule microarray, COS7 lysate, 635/667 nm fluorescence, primary screen (AID 1150); settings: COS7 hTOR1A mutant lysate, 635 nm fluorescence, higher = more signal;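 further: score pools 667 nm emission and signal to noise measuring lysate protein binding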
[10] = system: Sonic hedgehog protein (Shh); assay: Sonic hedgehog microarray binding compounds – biochemical, small-molecule microarray, 635/667 nm fluorescence, primary screen (AID 1151); settings: 635 nm fluorescence, higher = more signal;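 further: Shh protein binding to compounds spotted on small-molecule microarray slides; score combines spot fluorescence intensity with signal-to-noise across triplicate slides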

Chain of Streptavidin (Streptomyces avidinii) (P22629 whole entry, looked up): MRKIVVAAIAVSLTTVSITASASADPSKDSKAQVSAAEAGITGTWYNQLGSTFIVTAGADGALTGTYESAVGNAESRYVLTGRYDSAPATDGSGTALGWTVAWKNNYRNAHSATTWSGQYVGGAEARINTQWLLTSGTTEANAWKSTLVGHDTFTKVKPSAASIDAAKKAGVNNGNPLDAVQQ
Chain of Torsin-1A (Homo sapiens) (O14656 whole entry, looked up): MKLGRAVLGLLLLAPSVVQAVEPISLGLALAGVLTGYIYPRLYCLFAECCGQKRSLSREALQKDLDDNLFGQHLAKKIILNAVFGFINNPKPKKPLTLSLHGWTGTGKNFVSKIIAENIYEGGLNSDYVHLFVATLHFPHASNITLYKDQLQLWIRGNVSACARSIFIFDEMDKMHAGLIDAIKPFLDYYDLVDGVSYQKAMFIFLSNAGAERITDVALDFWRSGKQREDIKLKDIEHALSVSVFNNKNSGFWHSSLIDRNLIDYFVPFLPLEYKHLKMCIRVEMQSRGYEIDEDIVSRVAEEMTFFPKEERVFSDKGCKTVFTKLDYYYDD

| Structure (SMILES) | composite z-score [1] | z-score [2] | z-score [3] | z-score [4] | z-score [5] | composite z-score [6] | composite z-score [7] | composite z-score (Torsin-1A (Homo sapiens) [8]) | composite z-score (Torsin-1A (Homo sapiens) [9]) | composite z-score [10] |
| --- | --- | --- | --- | --- | --- | --- | --- | --- | --- | --- |
| COC(=O)[C@@]1(Cc2ccccc2CN=[N+]=[N-])N=C(c2ccc(OCCCO)cc2)O[C@H]1c1ccccc1 | 0.337 | -4.77 (inactive) | -1.09 (inactive) | 2.38 (inactive) | -0.923 (inactive) | -0.533 | 0.412 | 0.0213 | 0.925 | 0.381 |
| COC(=O)c1c2oc(c1C(=O)OC)C(=O)N1CCC[C@H]1Cn1nncc1CN(Cc1ccccc1)C(=O)N[C@H](CO)CC2 | 0.533 | 0.246 (inactive) | -0.294 (inactive) | 0.251 (inactive) | -0.147 (inactive) | 0.0789 | -0.0448 | -0.14 | -0.0715 | 0.658 |
| C=C(C)C1CCC(C(O)C2C=CC3C(=O)N(C)C(=O)C3N2Nc2cc(OC)c(OC)c(OC)c2)CC1 (stereo not given) | 0.109 | 0.454 (inactive) | 0.253 (inactive) | 0.243 (inactive) | 0.516 (inactive) | 0.889 | 0.222 | -0.0834 | 0.44 | 1.11 |
| CC(C)(C)OC(=O)CC[C@]12N=C(c3ccc(OCCCO)cc3)O[C@H]1c1ccccc1N(Cc1ccccc1)C2=O | 0.154 | -3.76 (inactive) | 1.18 (inactive) | 0.951 (inactive) | -0.746 (inactive) | -0.12 | 0.225 | 0.553 | 1.63 | 1.12 |
| Cc1ccc(S[C@]2(C(=O)NCC(C)C)CC(=O)N(C3Cc4ccccc4C3)[C@@H]2c2ccc(CO)cc2I)cc1 | -0.305 | -0.552 (inactive) | 0.491 (inactive) | 0.389 (inactive) | 1.42 (inactive) | -1.21 | -0.182 | -0.284 | -0.183 | -0.51 |
| CC(C)CNC(=O)[C@@H]1c2ccccc2C(=O)N(C2CCCCC2)[C@H]1c1ccc(CO)cc1 | -0.141 | -2.94 (inactive) | -0.466 (inactive) | -0.179 (inactive) | -1.55 (inactive) | -0.285 | -0.101 | 0.146 | -0.0175 | -0.242 |
| O=C(N1CCOCC1)[C@@]1(CCS(=O)(=O)c2ccccc2)N=C(c2ccc(OCCCO)cc2)O[C@H]1c1ccccc1 | 0.465 | -1.48 (inactive) | 0.201 (inactive) | 0.0127 (inactive) | -0.0526 (inactive) | 2.39 | 0.3 | 0.411 | 0.767 | -0.514 |
| CC(C)c1ccc(NN2C(C(O)Cc3ccccc3)C=CC3C(=O)N(c4ccccc4)C(=O)C32)cc1 (stereo not given) | 0.204 | -0.695 (inactive) | -0.221 (inactive) | 0.243 (inactive) | 2.48 (inactive) | 1.87 | -0.152 | 0.14 | 0.815 | -0.154 |
| CC(C)[C@H]1NC(=O)[C@@]23C(=O)N[C@@H](Cc4ccccc4)C2[C@H](C)[C@@]2(C)O[C@H]2C3/C=C/C/C=C\CNC(=O)[C@H](Cc2ccccc2)NC1=O (stereo not given in full) | 0.566 | -2.56 (inactive) | 1.12 (inactive) | 1.57 (inactive) | -0.513 (inactive) | 0.852 | 0.0528 | 1.3 | 0.629 | 1.96 |
| CO[C@H]1O[C@H](CO)[C@@H](OC(=O)c2ccc(Br)cc2)[C@@H]2OC(=O)[C@H](Cc3ccccc3)C/C=C/C[C@@H](Cc3ccccc3)C(=O)O[C@@H]12 | 0.293 | -3.95 (inactive) | -1.16 (inactive) | -0.0017 (inactive) | -0.175 (inactive) | 0.088 | -0.263 | -0.295 | -0.0307 | 0.984 |
| CC(=O)NCCCC[C@@H]1NC(=O)[C@@H]2C[C@H](C(=O)NCCCCCCN)[C@H](c3cccc(OCCO)c3)N2C1=O | -0.147 | -0.0107 (inactive) | 0.615 (inactive) | -0.13 (inactive) | -0.556 (inactive) | 0.932 | -0.128 | 0.475 | 0.464 | -0.601 |
| CCCCCN1CC=CC23O[C@@H]4C=CCOC(=O)[C@@H]4[C@H]2C(=O)N(CCO)[C@@H]3C1=O (stereo not given in full) | -0.395 | -0.143 (inactive) | 1.13 (inactive) | -0.0818 (inactive) | -0.585 (inactive) | -0.958 | -0.205 | 1.17 | 1.78 | -0.456 |
| CCOC(=O)C1=C[C@@H](c2ccccc2)N(S(=O)(=O)c2ccc(C)cc2)[C@H]1c1ccccc1 | 0.202 | -1.91 (inactive) | -0.42 (inactive) | -0.275 (inactive) | 0.294 (inactive) | 1.1 | 0.0925 | 0.0157 | 0.176 | 0.212 |
| Cc1ccccc1C(O)C1C=CC2C(=O)N(c3ccccc3)C(=O)C2N1Nc1ccc([N+](=O)[O-])cc1 (stereo not given) | -0.0078 | -0.52 (inactive) | -0.35 (inactive) | 0.78 (inactive) | 0.598 (inactive) | 1.77 | 0.3 | 0.992 | 0.593 | 0.176 |
| C[C@]1(C(=O)O)c2ccccc2C(=O)N(Cc2ccc(OC(F)(F)F)cc2)[C@H]1c1ccc(CO)cc1 | 0.386 | -0.17 (inactive) | -0.526 (inactive) | 0.118 (inactive) | -0.48 (inactive) | -0.129 | 0.053 | 0.45 | 0.522 | -0.261 |
| CC(=O)n1cc(C(O)C2C=CC3C(=O)N(c4ccccc4)C(=O)C3N2Nc2ccc(C(C)C)cc2)c2ccccc21 (stereo not given) | 0.076 | -0.609 (inactive) | -0.827 (inactive) | 0.24 (inactive) | -0.247 (inactive) | 1.88 | 0.161 | -0.285 | 0.617 | -0.69 |
| CN(C)C(=O)[C@@]1(Cc2ccccc2)COC(c2ccc(OCCCO)cc2)=N1 | -0.243 | -2.58 (inactive) | 0.59 (inactive) | 1.74 (inactive) | -1.3 (inactive) | 0.142 | -0.661 | 0.0565 | -0.22 | -0.618 |
| COc1ccc(C(O)C2C=CC3C(=O)N(c4ccccc4)C(=O)C3N2Nc2ccccc2)cc1 (stereo not given) | 0.256 | -0.0351 (inactive) | -0.0851 (inactive) | 0.426 (inactive) | -0.356 (inactive) | 0.571 | 0.105 | -0.109 | 0.692 | 0.393 |
| CC(C)(C)OC(=O)CC[C@]1(C(=O)N2CCCCC2)COC(c2ccc(OCCCO)cc2)=N1 | 0.784 | -2.07 (inactive) | -0.984 (inactive) | -0.837 (inactive) | 0.238 (inactive) | 1.36 | 0.127 | 0.655 | 0.967 | -0.65 |
| Cc1ccc(S[C@]2(C(=O)NCc3ccccc3)CC(=O)N(Cc3cc(C(F)(F)F)cc(C(F)(F)F)c3)[C@@H]2c2ccc(CO)cc2I)cc1 | -0.309 | -1.24 (inactive) | -0.314 (inactive) | 0.479 (inactive) | 0.279 (inactive) | -0.649 | -0.0523 | -0.199 | -0.298 | -0.757 |
| C=CCC(OC(C)=O)[C@@H]1[C@@H](N(Cc2cc3ccccc3o2)C(=O)c2ccc(-c3ccccc3)cc2)c2cc(OCCCO)ccc2N1C(=O)Cc1ccc(OC)cc1 (stereo not given in full) | -0.138 | 0.0567 (inactive) | 0.263 (inactive) | 1.09 (inactive) | 0.289 (inactive) | -0.0182 | -0.0736 | -0.592 | -0.324 | 0.366 |
| CN1C=C(C(=O)OCCS(C)(=O)=O)C(C(=O)OCCS(C)(=O)=O)=CC(c2ccc(CO)cc2)=CC1c1cccs1 (stereo not given) | 0.0466 | -1.3 (inactive) | 0.637 (inactive) | 2.34 (inactive) | -1.45 (inactive) | 1.42 | 0.0659 | 0.579 | 0.713 | 0.929 |
| COCCOC(=O)N1C(=O)[C@@]2(c3cc(C#CC4=CCCCC4)ccc31)[C@H](c1ccc(O)cc1)N1[C@H](c3ccccc3)[C@H](c3ccccc3)OC(=O)[C@H]1[C@@H]2C(=O)NC[C@H](O)c1ccccc1 | 0.259 | -3.27 (inactive) | -0.354 (inactive) | -0.815 (inactive) | -0.369 (inactive) | 0.318 | 0.0227 | 0.184 | 1.29 | 1.27 |
| C=C(/C(=C/C[C@H](OC(=O)c1ccncc1)c1cccc(OCCO)c1)c1cnc2ccccc2c1)C(C)C | 0.518 | -7.81 (inactive) | 0.503 (inactive) | 30.3 (active) | -0.386 (inactive) | 0.929 | -0.05 | -0.382 | -0.22 | 2.23 |
| C=C[C@@H](OC)[C@H](OC(=O)Nc1ccc(SC)cc1)c1ccc(OCCO)cc1 | 0.502 | -2.53 (inactive) | -0.918 (inactive) | 9.77 (active) | 0.136 (inactive) | 0.22 | -0.071 | 0.615 | 0.8 | 1.2 |
| COc1ccc(NC(=O)O[C@H]2[C@@H]3OC(=O)[C@H](Cc4cccc(Br)c4)C/C=C/C[C@@H](Cc4cccc(Br)c4)C(=O)O[C@H]3[C@@H](OC)O[C@@H]2CO)cc1 | 0.232 | -0.878 (inactive) | 0.388 (inactive) | 0.753 (inactive) | -0.686 (inactive) | 0.328 | 0.318 | 0.344 | 1.34 | 0.597 |
| CS(=O)(=O)CCOC(=O)C1=CC(CCCO)=CC(C2CC2)N(Cc2cccc(OC(F)(F)F)c2)C=C1C(=O)OCCS(C)(=O)=O (stereo not given) | 0.0607 | -1.21 (inactive) | 0.154 (inactive) | 4.86 (inactive) | 0.0235 (inactive) | -0.358 | 0.0082 | 1.29 | 2.13 | 0.186 |
